# Measured values from PubChem BioAssay.
# Active and inactive are the calls of the source. Unless noted, the rule behind the calls is not given here.
# Experiments:
# [1] = HepG2 liver cancer cell viability effects, profiling panel, resazurin fluorescence, 24 h, PK04 Diversity Set (AID 1172); settings: higher = more signal; note: test concentration not given here
# [2] = basal S. cerevisiae growth modulation, no modifier, primary screen, OD600, strain BY4716, 24 h, basal condition (AID 1173); settings: OD600, 24 h, higher = more signal, called active from +8 up or from −8 down
# [3] = MM1S myeloma cell viability, profiling panel, resazurin fluorescence, basal, 24 h, PK04 Diversity Set (AID 1174); settings: higher = more signal, called active from +8 up or from −8 down;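 note: MM1S multiple myeloma cell line; test concentration not given here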
# [4] = molecular target: Dihydroorotate dehydrogenase (quinone), mitochondrial (Plasmodium falciparum (isolate 3D7)) (UniProt Q08210); test: PfDHODH enzyme inhibitors, primary screen, biochemical, C-terminal His tag, absorbance 600 nm (AID 1175); settings: DCIP absorbance 600 nm, higher = more signal, called active from +8 up or from −8 down;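 note: recombinant parasite enzyme with a five histidine tag at its C terminus; test concentration not given here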
# Dihydroorotate dehydrogenase (quinone), mitochondrial (Plasmodium falciparum (isolate 3D7)), sequence (Q08210 whole entry, looked up): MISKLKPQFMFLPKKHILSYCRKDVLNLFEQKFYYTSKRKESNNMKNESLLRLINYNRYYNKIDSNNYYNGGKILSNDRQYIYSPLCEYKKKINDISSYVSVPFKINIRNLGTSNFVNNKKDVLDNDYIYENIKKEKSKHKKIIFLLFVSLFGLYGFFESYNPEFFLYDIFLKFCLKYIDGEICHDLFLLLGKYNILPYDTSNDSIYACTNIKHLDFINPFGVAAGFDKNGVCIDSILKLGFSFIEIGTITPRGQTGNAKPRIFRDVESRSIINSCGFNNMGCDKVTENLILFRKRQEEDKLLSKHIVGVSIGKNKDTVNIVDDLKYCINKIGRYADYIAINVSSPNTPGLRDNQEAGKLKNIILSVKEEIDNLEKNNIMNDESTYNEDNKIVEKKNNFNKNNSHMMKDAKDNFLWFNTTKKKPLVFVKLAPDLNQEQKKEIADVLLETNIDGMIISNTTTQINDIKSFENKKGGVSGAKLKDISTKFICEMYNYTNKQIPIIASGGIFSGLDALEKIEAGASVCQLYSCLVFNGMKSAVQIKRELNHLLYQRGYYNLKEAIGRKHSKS
# [5] = P. aeruginosa biofilm formation inhibitors, primary screen, strain PAO1, LB-PBS medium, absorbance 600 nm (AID 1176); note: test concentration not given here; settings: P. aeruginosa PAO1 growth/biofilm, A600, 12 h; higher = more signal
# [6] = S. cerevisiae RM11-1a growth modifiers, primary screen, strain RM11-1a, OD600, basal, 24 h (AID 1177); settings: OD600, 24 h, higher = more signal, called active from +8 up or from −8 down;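 note: cultures grown under basal conditions with no added stressor; test concentration not given here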
# [7] = E. coli acrAB mutant growth effects, primary screen, E. coli filamentation inducers, strain DRC39, OD650, 24 h (AID 1178); settings: higher = more signal, called active from +8 up or from −8 down;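 note: growth measured as culture turbidity by optical density at 650 nm; test concentration not given here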
# [8] = E. coli acrAB mutant growth effects, primary screen, E. coli filamentation inducers, strain DRC39, OD650, 48 h (AID 1179);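 note: screen aims at cell division blockers that make cells filament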; settings: E. coli DRC39 delta-acrAB growth, higher = more signal, called active from +8 up or from −8 down
# [9] = RPMI8226 myeloma cell viability, profiling panel, resazurin fluorescence, basal, 24 h, PK04 Diversity Set (AID 1180); settings: higher = more signal;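 note: RPMI8826 multiple myeloma cell line at 5000 cells per well; test concentration not given here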
# [10] = molecular target: E3 ubiquitin-protein ligase XIAP (Homo sapiens) (UniProt P98170); test: XIAP binders, primary screen, biophysical, small-molecule microarray, fluorescence 635 nm (AID 1181); settings: small-molecule microarray binding, higher = more signal;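 note: score merges 667 nm emission and signal to noise over triplicate slides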
# E3 ubiquitin-protein ligase XIAP (Homo sapiens), sequence (P98170 whole entry, looked up): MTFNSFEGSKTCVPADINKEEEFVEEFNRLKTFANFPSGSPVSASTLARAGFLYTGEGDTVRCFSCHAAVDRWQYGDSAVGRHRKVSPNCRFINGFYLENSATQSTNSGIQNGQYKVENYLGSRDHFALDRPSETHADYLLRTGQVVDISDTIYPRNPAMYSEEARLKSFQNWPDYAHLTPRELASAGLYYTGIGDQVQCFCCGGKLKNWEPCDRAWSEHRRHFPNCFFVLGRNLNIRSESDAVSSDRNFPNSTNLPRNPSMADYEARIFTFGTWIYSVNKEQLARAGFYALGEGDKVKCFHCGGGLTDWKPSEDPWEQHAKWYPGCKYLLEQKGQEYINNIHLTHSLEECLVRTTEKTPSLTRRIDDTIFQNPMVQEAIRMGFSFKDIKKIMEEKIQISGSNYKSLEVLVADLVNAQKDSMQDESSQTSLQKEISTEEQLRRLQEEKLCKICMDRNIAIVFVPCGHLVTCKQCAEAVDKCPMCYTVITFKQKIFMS
SMILES,z-score [1],z-score [2],z-score [3],composite z-score [4],z-score [5],z-score [6],z-score [7],z-score [8],z-score [9],composite z-score [10]
CN1CCC(CCCO)=CC1c1ccc(CN2CCCC2)cc1 (stereo not given),0.106,-1.33 (inactive),-0.202 (inactive),-0.27 (inactive),0.661 (inactive),-0.0607 (inactive),0.0543 (inactive),0.201 (inactive),-0.304,0.194
O=C1N(CCS(=O)(=O)c2ccccc2)c2ccccc2C[C@@]12COC(c1ccc(OCCCO)cc1)=N2,-0.73,1.3 (inactive),-0.756 (inactive),0.558 (inactive),0.603 (inactive),1.31 (inactive),-0.0526 (inactive),-0.726 (inactive),-0.816,0.262
C=C(C(=O)CC[C@H](OC(C)=O)c1ccc(OCCO)cc1)C(C)C,0.163,-16.2 (active),0.192 (inactive),-8.01 (active),-1.21 (inactive),-21.4 (active),-0.135 (inactive),0.204 (inactive),-0.349,-0.177
COCCOC(=O)N1C(=O)[C@@]2(c3cc(C#CCCO)ccc31)[C@H](c1ccc(O)cc1)N1[C@H](c3ccccc3)[C@H](c3ccccc3)OC(=O)[C@H]1[C@@H]2C(N)=O,-0.231,0.0254 (inactive),-0.644 (inactive),-0.294 (inactive),0.911 (inactive),0.565 (inactive),0.145 (inactive),0.138 (inactive),-1.08,-0.0272
COc1ccc(C(O)C2C=CC3C(=O)NC(=O)C3N2Nc2ccccn2)cc1OCc1ccccc1 (stereo not given),-0.8,0.481 (inactive),-0.581 (inactive),1.58 (inactive),1.48 (inactive),0.18 (inactive),-0.855 (inactive),0.145 (inactive),-1.87,0.578
CC(C)C(=C=CC[C@H](O)c1cccc(OCCO)c1)C[C@H](O)COCc1ccccc1,0.685,-0.535 (inactive),0.0454 (inactive),-1.25 (inactive),0.449 (inactive),0.194 (inactive),0.339 (inactive),0.262 (inactive),0.163,-0.113
O=C/C=C/c1ccc(Cl)cc1,-0.831,-18 (active),-0.832 (inactive),-1.96 (inactive),0.475 (inactive),-4.94 (inactive),0.3 (inactive),0.782 (inactive),-0.81,-0.134
COCC1=C2[C@@H](CCc3ccccc3)OB(O)C[C@@H]2[C@@H]2C(=O)N(Cc3ccccc3)C(=O)[C@@H]2C1,0.0373,-1.69 (inactive),-0.278 (inactive),-0.345 (inactive),-0.177 (inactive),-1.06 (inactive),-0.0682 (inactive),-0.0309 (inactive),-0.039,-0.231
N#Cc1ccc(NN2C(C(O)C3CCCCC3)C=CC3C(=O)N(c4ccccc4)C(=O)C32)cc1 (stereo not given),-0.779,-0.394 (inactive),-0.668 (inactive),-0.177 (inactive),1.14 (inactive),-0.28 (inactive),-0.427 (inactive),-0.673 (inactive),-0.848,0.262
NCCCCCCNC(=O)[C@H]1C[C@H]2C(=O)NCC(=O)N2[C@H]1c1cccc(OCCO)c1,0.583,-1.42 (inactive),0.724 (inactive),-0.42 (inactive),-0.475 (inactive),-0.689 (inactive),1.42 (inactive),1.61 (inactive),1.08,0.0785
O=C(CCN1CCOCC1)c1cccc(O)c1,1.19,-0.804 (inactive),-1.43 (inactive),-1.44 (inactive),-0.407 (inactive),-1.07 (inactive),0.251 (inactive),0.737 (inactive),-1.6,0.226
CN(C)CCCNC(=O)[C@@]1(Cc2ccccc2I)c2ccccc2C(=O)N(Cc2ccccc2C(F)(F)F)[C@H]1c1ccc(CO)cc1,-6.04,-6.8 (inactive),-7.53 (inactive),0.35 (inactive),0.0993 (inactive),0.653 (inactive),-0.299 (inactive),0.247 (inactive),-4.01,-0.288
[N-]=[N+]=NCc1ccccc1C[C@]1(C(=O)O)N=C(c2ccc(OCCCO)cc2)O[C@H]1c1ccccc1CN=[N+]=[N-],0.924,-3.5 (inactive),0.349 (inactive),-2.16 (inactive),0.563 (inactive),-1.05 (inactive),0.279 (inactive),-0.717 (inactive),-0.0479,-0.139
Cc1ccc(S[C@]2(C(=O)NCc3ccccc3)CC(=O)N(Cc3ccccc3)[C@@H]2c2ccc(CO)cc2)cc1,-0.345,-0.27 (inactive),0.0206 (inactive),-0.465 (inactive),0.429 (inactive),0.265 (inactive),-0.037 (inactive),-0.472 (inactive),-0.0925,-0.121
COc1ccc(NN2C(C(O)c3ccc(OC)c(OCc4ccccc4)c3)C=CC3C(=O)N(C4CCCCC4)C(=O)C32)cc1 (stereo not given),1.03,-1.76 (inactive),0.0269 (inactive),-0.0522 (inactive),0.946 (inactive),-0.221 (inactive),-0.101 (inactive),1.19 (inactive),0.0424,-0.141
COC(=O)[C@@]1(Cc2ccc(OC)cc2)[C@H]2c3cc(C(=O)N4CCCC4)n(Cc4ccccn4)c3C[C@H]2CN1C(=O)c1ccccc1,-1.73,2.39 (inactive),-1.07 (inactive),0.81 (inactive),0.743 (inactive),1.13 (inactive),-0.564 (inactive),0.147 (inactive),-2.2,0.0379
COCC(=C=CC[C@@H](O)c1ccc(CO)o1)CCO,0.59,-3.07 (inactive),0.698 (inactive),-9.96 (active),0.862 (inactive),-3.85 (inactive),1.13 (inactive),1.1 (inactive),0.529,0.116
CC1=C2[C@@H](CCc3ccccc3)OB(O)C[C@@H]2n2c(=O)n(-c3ccccc3)c(=O)n2C1,-0.32,-2.07 (inactive),-0.498 (inactive),0.369 (inactive),-0.177 (inactive),-0.42 (inactive),-0.618 (inactive),-0.63 (inactive),-0.582,0.0193
C=CCNC(=O)[C@@H]1[C@H]2C(=O)O[C@H](c3ccccc3)[C@H](c3ccccc3)N2[C@H](c2ccccc2OCCO)[C@@]12C(=O)Nc1ccc(C#CC3=CCCCC3)cc12,-1.55,0.556 (inactive),-2.61 (inactive),0.496 (inactive),1.55 (inactive),1.78 (inactive),-0.125 (inactive),-0.353 (inactive),-5,0.0593
C=C[C@@H](COC(C)=O)N(Cc1ccccc1[N+](=O)[O-])S(=O)(=O)c1ccc(Br)cc1,-0.798,-2.24 (inactive),-0.504 (inactive),-2.79 (inactive),-0.0963 (inactive),-2.34 (inactive),1.47 (inactive),0.911 (inactive),0.0192,0.183
C=C[C@H](C)[C@@H](O)c1ccc(O)c2ccccc12,0.146,-12.2 (active),-1 (inactive),-0.177 (inactive),1.03 (inactive),0.248 (inactive),0.537 (inactive),0.445 (inactive),-0.791,-0.0622
C=CCOC(=O)[C@H]1[C@@H]2C(=O)O[C@@H](c3ccccc3)[C@@H](c3ccccc3)N2[C@@H](c2ccc(OCCOC(=O)[C@@H]3C[C@@H]4C(=O)NCC(=O)N4[C@@H]3c3ccc(O)cc3)cc2)[C@]12C(=O)Nc1ccccc12,0.558,-0.0301 (inactive),1.56 (inactive),-0.803 (inactive),2.05 (inactive),-1.38 (inactive),0.971 (inactive),1.61 (inactive),0.765,-0.121
COCCOC(=O)N1C(=O)[C@@]2(c3cc(C#CCC(C(=O)OC)C(=O)OC)ccc31)[C@H](c1ccccc1OCCO)N1[C@H](c3ccccc3)[C@H](c3ccccc3)OC(=O)[C@H]1[C@@H]2C(=O)N1CCc2cc(OC)c(OC)cc2C1,1.68,0.983 (inactive),1.58 (inactive),-0.857 (inactive),1.45 (inactive),1.16 (inactive),0.252 (inactive),-0.441 (inactive),1.78,0.314
CCCCC=C[C@@H](NC(=O)c1cccs1)c1ccccc1,0.327,0.822 (inactive),-0.321 (inactive),0.0375 (inactive),0.191 (inactive),1 (inactive),0.659 (inactive),0.955 (inactive),-1.95,-0.0426
Cc1ccccc1C(O)C1C=CC2C(=O)N(C)C(=O)C2N1Nc1ccccc1 (stereo not given),-1.19,-0.532 (inactive),-1.32 (inactive),-0.513 (inactive),1.07 (inactive),-0.547 (inactive),-0.688 (inactive),-0.611 (inactive),-1.61,0.179
